{
  "source": "PubChem BioAssay (NCATS)",
  "note": "Results filed as inconclusive are left out. Values without a mark were called inactive. The source made the active and inactive calls. Calls come from the whole dose curve; as a rule, active = well fitted curve in the direction sought with a large enough effect; inconclusive = small, poorly fitted or top-dose-only effect, or another doubt; inactive = no such curve, though single readings can be large; an effect the other way counts as inactive or inconclusive. Potency is the fitted concentration of half-maximal effect.",
  "data": [
    {"target": "Rap guanine nucleotide exchange factor 3 (Homo sapiens) (UniProt O95398)", "sequence (O95398 whole entry, looked up)": "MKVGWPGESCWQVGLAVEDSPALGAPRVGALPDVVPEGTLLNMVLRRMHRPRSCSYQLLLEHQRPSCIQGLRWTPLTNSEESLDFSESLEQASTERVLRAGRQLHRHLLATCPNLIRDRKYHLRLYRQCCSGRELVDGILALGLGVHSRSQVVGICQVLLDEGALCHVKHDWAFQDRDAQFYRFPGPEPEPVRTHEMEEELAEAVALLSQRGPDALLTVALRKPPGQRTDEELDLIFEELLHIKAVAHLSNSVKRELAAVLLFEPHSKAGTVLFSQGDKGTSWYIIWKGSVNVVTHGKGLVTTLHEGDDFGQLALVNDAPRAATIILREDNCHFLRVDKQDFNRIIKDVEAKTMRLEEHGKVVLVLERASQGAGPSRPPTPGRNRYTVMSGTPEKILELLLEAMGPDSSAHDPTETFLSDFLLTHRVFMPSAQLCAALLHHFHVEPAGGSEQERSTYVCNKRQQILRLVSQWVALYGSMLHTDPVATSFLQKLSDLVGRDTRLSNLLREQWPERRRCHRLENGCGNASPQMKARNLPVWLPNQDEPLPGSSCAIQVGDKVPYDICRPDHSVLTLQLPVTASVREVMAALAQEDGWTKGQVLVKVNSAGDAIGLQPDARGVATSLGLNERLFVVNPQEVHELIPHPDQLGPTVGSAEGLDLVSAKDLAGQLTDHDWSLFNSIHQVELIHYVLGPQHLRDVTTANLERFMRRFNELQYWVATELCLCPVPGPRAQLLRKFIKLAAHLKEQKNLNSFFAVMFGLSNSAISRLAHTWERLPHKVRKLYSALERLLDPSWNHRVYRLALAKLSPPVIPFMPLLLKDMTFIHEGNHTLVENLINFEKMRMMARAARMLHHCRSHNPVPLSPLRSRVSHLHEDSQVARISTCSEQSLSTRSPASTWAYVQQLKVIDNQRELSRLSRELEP", "assay": "Confirmatory qHTS for antagonist of cAMP-regulated guanine nucleotide exchange factor 3 (EPAC1) (AID 1645880); note: nearly all actives have a fitted effect of over 55% in size;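 for activity, negative = inhibition: plate controls were DMSO only for no effect and full effect of the ATA control for full effect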", "conditions": "EPAC1 Rap1B-BODIPY-GDP exchange, fluorescence; activity, negative = inhibition: at 115 µM (top of the series)", "how_it_was_run": "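Released BODIPY-GDP fluoresces less than Rap1-bound BODIPY-GDP; the signal is followed at 480/540 nm at 5-min intervals over 30 min, after 5 min at room temperature. Reactions contain 100 nM EPAC1, 250 nM RAP1B-BODIPY-GDP and 50 uM GDP; results are normalized to ATA and DMSO.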", "units": {"activity, negative = inhibition": "%"}, "values": [
      {"smiles": "Cc1nc2ccccc2c(=O)n1N(c1ccccc1)c1ccccc1", "activity, negative = inhibition": -22.6},
      {"smiles": "COc1ccc(C(=O)N/N=C/c2ccc3cccc(OCc4ccccc4)c3n2)cc1", "activity, negative = inhibition": -25.9},
      {"smiles": "O=C(O)CSc1cc(NS(=O)(=O)c2ccc(Cl)cc2)c2ccccc2c1O", "Potency": "75.7 µM (active)"},
      {"smiles": "CSc1nc(C)cc(C)c1S(=O)(=O)c1ccccc1C", "activity, negative = inhibition": -11.8},
      {"smiles": "O=C(Nc1sc2c(c1C(=O)O)CCC2)c1ccccc1F", "activity, negative = inhibition": -23.4},
      {"smiles": "COc1cc(/C=C2\\C(=O)N(c3cccc(C(=O)O)c3)N=C2C)ccc1OCc1ccccc1", "Potency": "37.9 µM (active)"},
      {"smiles": "Cc1ccc(CNc2cc(C)nc3nc(-c4cccc(C)c4)nn23)cc1", "activity, negative = inhibition": -38.9},
      {"smiles": "COc1cc(OC)c2c(-c3ccccc3)cc(=O)oc2c1C(CC(=O)N1CCOCC1)c1ccc2c(c1)OCO2", "note": "(stereo not given)", "activity, negative = inhibition": -18.8},
      {"smiles": "CC(=O)C1C(=O)C=C(c2cccs2)CC1c1ccccc1", "note": "(stereo not given)", "activity, negative = inhibition": -14.9},
      {"smiles": "CC(=O)NC(c1ccccc1)c1nc(-c2cccs2)cs1", "note": "(stereo not given)", "activity, negative = inhibition": -18.2},
      {"smiles": "O=[N+]([O-])c1ccccc1O[C@@H]1O[C@H](CO)[C@H](O)[C@H](O)[C@H]1O", "activity, negative = inhibition": -15.1},
      {"smiles": "Cc1nn(-c2ccccc2)c(Cl)c1/C=N/Nc1ccc(S(=O)(=O)Nc2ccccc2C(=O)O)cc1[N+](=O)[O-]", "Potency": "42.6 µM (active)"},
      {"smiles": "CC(C)=CCc1c(O)cc2oc3c(CC=C(C)C)c(O)c(O)c(CC=C(C)C)c3c(=O)c2c1O", "Potency": "75.7 µM (active)"},
      {"smiles": "CCCCCCc1cc2cc(-c3nnc(-c4ccc(C)cc4)o3)c(=O)oc2cc1O", "activity, negative = inhibition": -28.9},
      {"smiles": "CCOC(=O)C1Nc2c(F)cc(C)cc2C2c3ccccc3CC12", "note": "(stereo not given)", "activity, negative = inhibition": -18.9},
      {"smiles": "O=C1CC2(CCCCC2)Oc2ccc(F)cc21", "activity, negative = inhibition": -15.5},
      {"smiles": "O=C(Cc1ccccc1Cl)Nc1ccc(S(=O)(=O)N2CCOCC2)cc1", "activity, negative = inhibition": -21.2},
      {"smiles": "Cc1ccc(CC#N)c(-c2c(CC#N)ccc(C)c2C)c1C", "activity, negative = inhibition": -24.3},
      {"smiles": "COC(C(=O)Nc1ccc(Br)cc1F)c1ccccc1", "note": "(stereo not given)", "activity, negative = inhibition": -27.6},
      {"smiles": "O=C(Cc1c(Cl)cccc1Cl)Nc1ccc(S(=O)(=O)Nc2ncccn2)cc1", "activity, negative = inhibition": -3.73},
      {"smiles": "O=C1ON=C(c2ccccc2)/C1=C/c1ccc(-c2ccccc2[N+](=O)[O-])o1", "Potency": "37.9 µM (active)"},
      {"smiles": "CC(=O)N1CCc2c(sc(NC(=O)CS(=O)(=O)c3ccc(F)cc3)c2C(N)=O)C1", "activity, negative = inhibition": -18.6},
      {"smiles": "CCN(CC1COc2ccccc2O1)C(=O)CN1C(=O)NC(C)(c2ccc(C)cc2)C1=O", "note": "(stereo not given)", "activity, negative = inhibition": -16.5},
      {"smiles": "O=C(Cn1cnc2c(nnn2Cc2ccccc2)c1=O)N1CCN(c2ccccc2)CC1", "activity, negative = inhibition": -19.3},
      {"smiles": "CCCCn1nnnc1C(c1ccccc1)N1CCN(c2ccc(F)cc2)CC1", "note": "(stereo not given)", "activity, negative = inhibition": -23.4},
      {"smiles": "COC(=O)C1=CN(Cc2cccs2)C=C(C(=O)OC)C1c1cccc(O)c1", "activity, negative = inhibition": -18.8},
      {"smiles": "O=C(Nc1cccc(Cl)c1N1CCOCC1)c1cccs1", "activity, negative = inhibition": 0.343},
      {"smiles": "Cc1nc2sc(C(c3cccs3)N3CCN(C(=O)c4ccco4)CC3)c(O)n2n1", "note": "(stereo not given)", "activity, negative = inhibition": -7.4},
      {"smiles": "COC(=O)/C(=C/Nc1ccc(O)cc1)[N+](=O)[O-]", "activity, negative = inhibition": -7.53},
      {"smiles": "COc1ccc(C2=CC(=O)OC3(CCCCC3)O2)cc1", "activity, negative = inhibition": -12.1},
      {"smiles": "O=C(CSc1nc2nn(-c3ccccc3)c(=O)c-2c2n1CCCCC2)c1ccc(O)c(O)c1", "Potency": "2.39 µM (active)"},
      {"smiles": "O=C(O)c1ccc(/C=N/Nc2cccc(C(F)(F)F)c2)cc1", "activity, negative = inhibition": 0.75},
      {"smiles": "COc1ccc(NC(=O)c2cc(-c3ccco3)nc3ccccc23)cc1S(=O)(=O)N1CCOCC1", "Potency": "9.53 µM (active)"},
      {"smiles": "COc1cc(/C=C2\\C(=N)N3N=C(S(C)(=O)=O)SC3=NC2=O)ccc1OS(=O)(=O)c1ccc(C)cc1", "Potency": "60.1 µM (active)"},
      {"smiles": "CCn1c(O)c(/C=N/NC(=O)c2ccncc2)c(=O)n(CC)c1=S", "activity, negative = inhibition": 25},
      {"smiles": "O=C(Nc1ccc2nc3n(c(=O)c2c1)CCCCC3)c1c(F)ccc([N+](=O)[O-])c1F", "Potency": "15.1 µM (active)"},
      {"smiles": "O=C(COc1ccccc1Cl)Nc1ccc(C(=O)c2ccc(C(=O)O)cc2)cc1", "activity, negative = inhibition": -24.8},
      {"smiles": "COc1ccc(/C=C2\\N=C(SC)N(c3ccccc3OC)C2=O)cc1", "activity, negative = inhibition": -11.1},
      {"smiles": "Nc1[nH]n2c(=O)cc(-c3ccccc3)nc2c1N=Nc1ccc(S(N)(=O)=O)cc1", "activity, negative = inhibition": -10.2},
      {"smiles": "CC1=CC(C)(C)N(C(=O)c2ccc(F)cc2)c2cc3c(cc21)OCO3", "activity, negative = inhibition": -26.3}
    ]},
    {"target": "Rap guanine nucleotide exchange factor 3 (Homo sapiens) (UniProt O95398)", "assay": "Confirmatory qHTS for agonist of cAMP-regulated guanine nucleotide exchange factor 3 (EPAC1) (AID 1645881); note: nearly all actives have a fitted effect of over 75% in size;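 for activation: EPAC1 catalysed release of BODIPY-GDP from Rap1B seen as fluorescence loss; 100% = effect of cAMP agonist control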", "conditions": "EPAC1 Rap1B BODIPY-GDP exchange fluorescence; series mostly up to 154 µM; activation: at the top concentration", "units": {"activation": "%"}, "values": [
      {"smiles": "Cc1nc2ccccc2c(=O)n1N(c1ccccc1)c1ccccc1", "activation": 16},
      {"smiles": "COc1ccc(C(=O)N/N=C/c2ccc3cccc(OCc4ccccc4)c3n2)cc1", "activation": 13.9},
      {"smiles": "O=C(O)CSc1cc(NS(=O)(=O)c2ccc(Cl)cc2)c2ccccc2c1O", "activation": 29.8},
      {"smiles": "CSc1nc(C)cc(C)c1S(=O)(=O)c1ccccc1C", "activation": 13.6},
      {"smiles": "O=C(Nc1sc2c(c1C(=O)O)CCC2)c1ccccc1F", "activation": 1.31},
      {"smiles": "COc1cc(/C=C2\\C(=O)N(c3cccc(C(=O)O)c3)N=C2C)ccc1OCc1ccccc1", "activation": -8.9},
      {"smiles": "Cc1ccc(CNc2cc(C)nc3nc(-c4cccc(C)c4)nn23)cc1", "activation": 20.8},
      {"smiles": "COc1cc(OC)c2c(-c3ccccc3)cc(=O)oc2c1C(CC(=O)N1CCOCC1)c1ccc2c(c1)OCO2", "note": "(stereo not given)", "activation": 8.73},
      {"smiles": "CC(=O)C1C(=O)C=C(c2cccs2)CC1c1ccccc1", "note": "(stereo not given)", "activation": 15.8},
      {"smiles": "CC(=O)NC(c1ccccc1)c1nc(-c2cccs2)cs1", "note": "(stereo not given)", "activation": 8.46},
      {"smiles": "O=[N+]([O-])c1ccccc1O[C@@H]1O[C@H](CO)[C@H](O)[C@H](O)[C@H]1O", "activation": -2.38},
      {"smiles": "Cc1nn(-c2ccccc2)c(Cl)c1/C=N/Nc1ccc(S(=O)(=O)Nc2ccccc2C(=O)O)cc1[N+](=O)[O-]", "activation": 3.49},
      {"smiles": "CC(C)=CCc1c(O)cc2oc3c(CC=C(C)C)c(O)c(O)c(CC=C(C)C)c3c(=O)c2c1O", "activation": -25.2},
      {"smiles": "CCCCCCc1cc2cc(-c3nnc(-c4ccc(C)cc4)o3)c(=O)oc2cc1O", "activation": 11.9},
      {"smiles": "CCOC(=O)C1Nc2c(F)cc(C)cc2C2c3ccccc3CC12", "note": "(stereo not given)", "activation": 20.8},
      {"smiles": "O=C1CC2(CCCCC2)Oc2ccc(F)cc21", "activation": 15.1},
      {"smiles": "O=C(Cc1ccccc1Cl)Nc1ccc(S(=O)(=O)N2CCOCC2)cc1", "activation": 16.6},
      {"smiles": "Cc1ccc(CC#N)c(-c2c(CC#N)ccc(C)c2C)c1C", "activation": 1.4},
      {"smiles": "COC(C(=O)Nc1ccc(Br)cc1F)c1ccccc1", "note": "(stereo not given)", "activation": 13.5},
      {"smiles": "O=C(Cc1c(Cl)cccc1Cl)Nc1ccc(S(=O)(=O)Nc2ncccn2)cc1", "activation": 4.35},
      {"smiles": "O=C1ON=C(c2ccccc2)/C1=C/c1ccc(-c2ccccc2[N+](=O)[O-])o1", "activation": -2.61},
      {"smiles": "CC(=O)N1CCc2c(sc(NC(=O)CS(=O)(=O)c3ccc(F)cc3)c2C(N)=O)C1", "activation": 10.7},
      {"smiles": "CCN(CC1COc2ccccc2O1)C(=O)CN1C(=O)NC(C)(c2ccc(C)cc2)C1=O", "note": "(stereo not given)", "activation": 6.79},
      {"smiles": "O=C(Cn1cnc2c(nnn2Cc2ccccc2)c1=O)N1CCN(c2ccccc2)CC1", "activation": 9.35},
      {"smiles": "CCCCn1nnnc1C(c1ccccc1)N1CCN(c2ccc(F)cc2)CC1", "note": "(stereo not given)", "activation": 8.69},
      {"smiles": "COC(=O)C1=CN(Cc2cccs2)C=C(C(=O)OC)C1c1cccc(O)c1", "activation": 10.7},
      {"smiles": "O=C(Nc1cccc(Cl)c1N1CCOCC1)c1cccs1", "activation": 25.7},
      {"smiles": "Cc1nc2sc(C(c3cccs3)N3CCN(C(=O)c4ccco4)CC3)c(O)n2n1", "note": "(stereo not given)", "activation": 17.5},
      {"smiles": "COC(=O)/C(=C/Nc1ccc(O)cc1)[N+](=O)[O-]", "activation": 6.42},
      {"smiles": "COc1ccc(C2=CC(=O)OC3(CCCCC3)O2)cc1", "activation": 15.8},
      {"smiles": "O=C(CSc1nc2nn(-c3ccccc3)c(=O)c-2c2n1CCCCC2)c1ccc(O)c(O)c1", "activation": -1.92},
      {"smiles": "O=C(O)c1ccc(/C=N/Nc2cccc(C(F)(F)F)c2)cc1", "activation": 1.04},
      {"smiles": "COc1ccc(NC(=O)c2cc(-c3ccco3)nc3ccccc23)cc1S(=O)(=O)N1CCOCC1", "activation": 5.18},
      {"smiles": "COc1cc(/C=C2\\C(=N)N3N=C(S(C)(=O)=O)SC3=NC2=O)ccc1OS(=O)(=O)c1ccc(C)cc1", "activation": -2.75},
      {"smiles": "CCn1c(O)c(/C=N/NC(=O)c2ccncc2)c(=O)n(CC)c1=S", "Potency": "35.5 µM (active)"},
      {"smiles": "O=C(Nc1ccc2nc3n(c(=O)c2c1)CCCCC3)c1c(F)ccc([N+](=O)[O-])c1F", "activation": 3.93},
      {"smiles": "O=C(COc1ccccc1Cl)Nc1ccc(C(=O)c2ccc(C(=O)O)cc2)cc1", "activation": -5.88},
      {"smiles": "COc1ccc(/C=C2\\N=C(SC)N(c3ccccc3OC)C2=O)cc1", "activation": 10.5},
      {"smiles": "Nc1[nH]n2c(=O)cc(-c3ccccc3)nc2c1N=Nc1ccc(S(N)(=O)=O)cc1", "activation": 17.4},
      {"smiles": "CC1=CC(C)(C)N(C(=O)c2ccc(F)cc2)c2cc3c(cc21)OCO3", "activation": 18.1}
    ]}
  ]
}
